Inconclusive results are not listed. Active and inactive are the calls of the source. The call rests on the fitted dose curve; in most records, active means well fitted curve in the direction sought with a large enough effect; inconclusive means small, poorly fitted or top-dose-only effect, or another doubt; inactive means no such curve, though single readings can be large; an effect the other way counts as inactive or inconclusive.

For the first experiment, the target named is Endonuclease 4 (Escherichia coli (strain K12)) (UniProt P0A6C1). Put plainly: Counterscreen for APE1 Inhibitors: qHTS Validation Assay for Inhibitors of Endonuclease IV (AID 1708). Further: on the % scale 0 is the no-effect control and ±100 the full control effect. Conditions: E. coli endonuclease IV, DNA cleavage fluorescence; series mostly up to 57.1 µM; activity change, negative = inhibition: at the top concentration. The essentials: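 Incision of a double-stranded 50 nM TAMRA/BHQ-2 abasic substrate was followed kinetically (525/598 nm, reads every 60 s) after 15 min enzyme–compound preincubation with 2 nM EndoIV in pH 7.5 Tris buffer with MgCl2, DTT and Tween-20; concentration-response format.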
For `Cn1cnc2c(NCc3ccccc3)nc(NCCO)nc21`, the “activity change, negative = inhibition” value is -3.29% (inactive).
As to `Brc1ccc([C@H]2CN3CCSC3=N2)cc1`, the “activity change, negative = inhibition” value is -4.1% (inactive).
Same read-out and setting: with `NC(N)=NCCCCN=C(N)N` the figure was -1.85% (inactive); with `COc1ccccc1N1CCN(CCN2C(=O)CC3(CCCC3)CC2=O)CC1`, -6.35% (inactive).
`O=C1NC(c2cccc([N+](=O)[O-])c2)=CCN1c1ccccc1O`: the “activity change, negative = inhibition” value is -6.99% (inactive).

Tested on in a further experiment: not listed separately
Put plainly: qHTS for differential inhibitors of proliferation of Plasmodium falciparum line 7G8 (AID 1815).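 Further: parasite growth measured after three days of incubation.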 Further: potency means the concentration at half of the fitted maximal effect.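 On activity change, negative = inhibition: plate controls were vehicle wells for no effect and reference inhibitor wells for full effect.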 Conditions: Plasmodium falciparum 7G8 proliferation inhibition; series mostly up to 28.7 µM; activity change, negative = inhibition: at the top concentration.
Regarding `COc1cccc2c1[C@@H]1CN(CCCCn3c(=O)[nH]c4c(sc5ncc(-c6ccccc6)nc54)c3=O)C[C@@H]1CO2`, the Potency is 11.2 µM (active).
For `Cn1cnc2c(NCc3ccccc3)nc(NCCO)nc21`, the “activity change, negative = inhibition” value is -27% (inactive).
Regarding `Brc1ccc([C@H]2CN3CCSC3=N2)cc1`, the Potency is 11.2 µM (active).
Regarding `NC(N)=NCCCCN=C(N)N`, the “activity change, negative = inhibition” value was 1.74% (inactive).
On the same count and under the same terms, with `C[N+](C)(C)CCO` the figure was 12.5% (inactive); with `O=C1NC(c2cccc([N+](=O)[O-])c2)=CCN1c1ccccc1O`, -23.7% (inactive).
Turning to `CN(C)c1cc2c(Nc3ccc4c(cnn4Cc4ccccc4)c3)ncnc2cn1`, the Potency is 5.01 µM (active).

Tested on in a further experiment: not listed separately
Put plainly: qHTS for differential inhibitors of proliferation of Plasmodium falciparum line GB4 (AID 1816).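 Further: parasite growth measured after 72 h incubation.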 Further: potency means the concentration at half of the fitted maximal effect.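 On activity change, negative = inhibition: 0% = vehicle DMSO and -100% = reference inhibitor.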 Conditions: Potency: Plasmodium falciparum GB4 proliferation inhibition; series mostly up to 28.7 µM; activity change, negative = inhibition: at the top concentration.
As to `Brc1ccc([C@H]2CN3CCSC3=N2)cc1`, the Potency was 12.6 µM (active).
Turning to `NC(N)=NCCCCN=C(N)N`, the “activity change, negative = inhibition” value is -1.89% (inactive).
On to `COc1ccccc1N1CCN(CCN2C(=O)CC3(CCCC3)CC2=O)CC1`, for which the “activity change, negative = inhibition” value is -20.7% (inactive).
`C[N+](C)(C)CCO`: the “activity change, negative = inhibition” value was 0.212% (inactive).
Same read-out and setting: with `O=C1NC(c2cccc([N+](=O)[O-])c2)=CCN1c1ccccc1O` the figure was -21.9% (inactive).
As for `CN(C)c1cc2c(Nc3ccc4c(cnn4Cc4ccccc4)c3)ncnc2cn1`, the Potency was 3.16 µM (active).

Tested on in another experiment: not listed separately
Put plainly: qHTS for differential inhibitors of proliferation of Plasmodium falciparum line 3D7 (AID 1876). Further: potency means the concentration at half of the fitted maximal effect.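 On activity, negative = inhibition: parasite growth measured after three days of culture; 0% = vehicle wells and -100% = reference inhibitor wells.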 Conditions: P. falciparum 3D7 proliferation inhibition; series mostly up to 28.7 µM; activity, negative = inhibition: at the top concentration.
For the compound `NC(N)=NCCCCN=C(N)N`, the “activity, negative = inhibition” value is -2.36% (inactive).
As to `COc1ccccc1N1CCN(CCN2C(=O)CC3(CCCC3)CC2=O)CC1`, the “activity, negative = inhibition” value was -8.54% (inactive).
For the compound `C[N+](C)(C)CCO`, the “activity, negative = inhibition” value is 8.37% (inactive).
For the compound `O=C1NC(c2cccc([N+](=O)[O-])c2)=CCN1c1ccccc1O`, the “activity, negative = inhibition” value is 4.65% (inactive).
With `CN(C)c1cc2c(Nc3ccc4c(cnn4Cc4ccccc4)c3)ncnc2cn1`, the Potency is 3.55 µM (active).

Tested on in another experiment: not listed separately
Put plainly: qHTS for differential inhibitors of proliferation of Plasmodium falciparum line D10 (AID 1877).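 Further: parasites grown with compound for 72 h before DNA staining.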 Further: potency means the concentration at half of the fitted maximal effect.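 On activity change, negative = inhibition: plate controls were vehicle wells for no effect and reference inhibitor wells for full effect.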 Conditions: series mostly up to 28.7 µM; activity change, negative = inhibition: at the top concentration.
`Brc1ccc([C@H]2CN3CCSC3=N2)cc1`: the “activity change, negative = inhibition” value is -18.8% (inactive).
On the same count and under the same terms, with `NC(N)=NCCCCN=C(N)N` the figure was -14.1% (inactive).
Still for that read-out and setting: with `COc1ccccc1N1CCN(CCN2C(=O)CC3(CCCC3)CC2=O)CC1` the figure was -7.17% (inactive); with `C[N+](C)(C)CCO`, 3.59% (inactive).
For `O=C1NC(c2cccc([N+](=O)[O-])c2)=CCN1c1ccccc1O`, the “activity change, negative = inhibition” value is -10.6% (inactive).
Turning to `CN(C)c1cc2c(Nc3ccc4c(cnn4Cc4ccccc4)c3)ncnc2cn1`, the Potency is 10 µM (active).

Tested on in a further experiment: not listed separately
Briefly: qHTS for differential inhibitors of proliferation of Plasmodium falciparum line Dd2 (AID 1882). Further: nearly all actives have a fitted effect of over 65% in size. Further: potency means the concentration at half of the fitted maximal effect.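 On activity change, negative = inhibition: plate controls were DMSO vehicle for no effect and 0.29 µM artemisinin for full effect.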 Conditions: Potency: Plasmodium falciparum Dd2 proliferation inhibition; series mostly up to 28.7 µM; activity change, negative = inhibition: at the top concentration. The method in brief:
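SYBR Green DNA fluorescence (ex 485, em 535 nm) after overnight lysis quantifies parasite growth; compound exposure lasted 72 h at 37 C on infected red cells at 2.5% hematocrit, 0.3% parasitemia (final). Artemisinin 0.29 uM and vehicle wells define normalization.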
Turning to `COc1cccc2c1[C@@H]1CN(CCCCn3c(=O)[nH]c4c(sc5ncc(-c6ccccc6)nc54)c3=O)C[C@@H]1CO2`, the “activity change, negative = inhibition” value is 8.09% (inactive).
The same measure, in the same setting: with `Cn1cnc2c(NCc3ccccc3)nc(NCCO)nc21` the figure was -15.1% (inactive); with `NC(N)=NCCCCN=C(N)N`, 0.149% (inactive).
On the same count and under the same terms, with `COc1ccccc1N1CCN(CCN2C(=O)CC3(CCCC3)CC2=O)CC1` the figure was -4.19% (inactive); with `C[N+](C)(C)CCO`, 1.23% (inactive); with `O=C1NC(c2cccc([N+](=O)[O-])c2)=CCN1c1ccccc1O`, -25.3% (inactive).
For the compound `CN(C)c1cc2c(Nc3ccc4c(cnn4Cc4ccccc4)c3)ncnc2cn1`, the Potency is 11.2 µM (active).

The values are drawn from PubChem BioAssay (NCATS).
